The structures appear in SMILES notation.

Percent Effect data for seven compounds are collected here from ChEMBL document CHEMBL3988442, “University of Dundee, Small-Polar-MMV Screening Library” (2021).

This test addresses Shiga toxin 2 (Escherichia coli O157:H7) (UniProt P09385+P09386). As to the kind of experiment: E. coli 0.157:H7 Shiga Toxin SOP - stx2 screening assay. It counts as functional. Set-up: scale not given: direction of the effect not stated beside the values. Particulars: 30 µM.
As for `COc1cccc(CCC2CCCN(C(=O)C3=NN(C)C(=O)CC3)C2)c1` (configuration not stated), the Percent Effect was -7.25%. The result for `CN(C)[C@H]1CCCCN(C(=O)CCc2csc(N)n2)C1` reads 3.47%; that for `CC(C)(C)c1n[nH]c(C2CN(C(=O)CCC3CC3)CCO2)n1` (configuration not stated), 11.1%; that for `CN(C)C(=O)CN1C(=O)CCC12CCN(Cc1cccn1C)CC2`, 0.848%. The figure for `Cc1nc(C)n(CC2CCCCN2CC(=O)N(C)Cc2ccco2)n1` (configuration not stated) is 3.6%; for `CC(C)C1CN(c2ncccn2)CCC(=O)N1Cc1ccc(F)cc1` (configuration not stated) it is 3.8%; for `Cc1cc(-c2nn(C)c(Cl)c2CN2CCOCC(O)C2)no1` (configuration not stated) it is 16.3%.
